# ERAP1 inh – human ERAP1 aminopeptidase inhibitors, primary screen, biochemical, single point, plate reader; recombinant ERAP1, Leu-AMC fluorescence, 60 min; inhibition, % at 10.7 µM; actives 0.15% (n = 340,000); AID 652197, 2013;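 active = mean replicate inhibition of at least 30%, or all replicates individually reaching that 30% level; inactive = mean below 30% and not every replicate reaching it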;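 also: 0% = neutral control wells and 100% = L-leucinethiol positive control wells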
# FGF22 binding – binders of human FGF22 protein, primary screen, FGF22 synaptogenesis inhibitor project, biophysical, thermal shift, single point; recombinant FGF22 thermal shift, SYPRO orange fluorescence; percent of sucrose octasulfate shift, DMSO zero; actives 1.5% (n = 340,000); AID 651658, 2012; activity (Tm shift, normalised), % at 9.99 µM;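 active = mean Tm shift, scaled 0 neutral to 100 positive control, at about 1.3% or above, every replicate too, limit read from the data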
# Target sequence (Q9HCT0 whole entry, looked up): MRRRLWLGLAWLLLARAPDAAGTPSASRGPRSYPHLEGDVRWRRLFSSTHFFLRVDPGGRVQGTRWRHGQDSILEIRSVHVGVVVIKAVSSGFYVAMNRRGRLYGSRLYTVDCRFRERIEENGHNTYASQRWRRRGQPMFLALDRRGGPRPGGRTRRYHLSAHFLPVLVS
# Casp6 inh – human caspase-6 inhibitors, primary screen, biochemical, VEID-R110 fluorescence, single point, set 2; P55212; purified caspase-6, Z-VEID-R110 cleavage fluorescence; inhibition, % at 12.5 µM; actives 0.53% (n = 350,000);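 active = mean inhibition across replicates at least about 35%, with every replicate also reaching that limit, limit read from the data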;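 also: 0% = median of neutral control wells and 100% = no fluorescence left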
# Target sequence (P55212 24-179 limits assumed): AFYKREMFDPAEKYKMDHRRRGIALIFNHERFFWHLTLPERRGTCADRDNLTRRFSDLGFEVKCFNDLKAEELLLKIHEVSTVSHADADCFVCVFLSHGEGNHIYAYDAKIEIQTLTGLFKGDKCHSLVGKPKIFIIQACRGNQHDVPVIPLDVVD
# Target sequence (P55212 194-293 limits assumed): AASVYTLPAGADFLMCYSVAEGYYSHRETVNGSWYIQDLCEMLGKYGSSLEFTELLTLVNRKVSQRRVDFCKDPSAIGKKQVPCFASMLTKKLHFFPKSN
# SIRT5 inh – SIRT5 desuccinylase inhibitors, primary screen, biochemical, fluorescence imaging, single point, set 5. Purified SirT5, succinyl-peptide AMC, trypsin-coupled fluorescence. inhibition, % at 15 µM. actives 1.1% (n = 330,000). AID 652115, 2013; in the data active = inhibition above about 15%
# * marks the source's active call; other numbers are inactive results; . = no result given. Shown are actives, neighbours in structure and some others; about 3.1% of the full set was active somewhere.
SMILES,ERAP1 inh,FGF22 binding,Casp6 inh,SIRT5 inh
CCCNC(=O)N1[C@H](CO)[C@@H](c2ccccc2-c2ccc(OC)cc2)[C@@H]1C#N,0,0,-3,1
CCn1c(C)[n+](CC)c2ccc(S(=O)(=O)N(C)C)cc21,39*,0,1,-2
O=C(Nc1ccc2c(c1)[C@H]1C[C@H](CC(=O)N3CCCCC3)O[C@@H](CO)[C@H]1O2)Nc1ccccc1F,1,.,36*,-5
Cc1ccccc1CNC(=O)Cn1ccc2cc(S(=O)(=O)N3CCCCCC3)ccc21,-1,0,1,19*
O=C(NC[C@H]1[C@H](c2ccccc2)[C@H](CO)N1Cc1cccnc1)c1ccccn1,.,-1,.,17*
CC(C)Cn1c(N)c(C(=O)COC(=O)c2ccc(O)cc2)c(=O)n(C)c1=O,-1,0,1,0
Cc1cc(C)c(S(=O)(=O)/N=C2\C=C(Nc3ccc(C(=O)O)cc3)C(=O)c3ccccc32)c(C)c1,-1,0,-3,-3
C=CCOc1ccc(C=NNc2ccc(S(=O)(=O)Nc3ccccc3C(=O)O)cc2[N+](=O)[O-])cc1OC,-13,1,22,-7
COc1cc(/C=N/NC(=O)c2cccc([N+](=O)[O-])c2)ccc1OC(=O)c1ccco1,-1,43*,0,-1
CCCNC(=O)N[C@H]1CC[C@H](CC(=O)NC2CCC2)O[C@H]1CO,0,0,-2,1
CCCNC(=O)N1C[C@H](C)[C@@H](OC)CN(C)C(=O)c2cc(NS(C)(=O)=O)ccc2OC[C@@H]1C,-3,0,0,-7
COc1cccc(S(=O)(=O)N2C[C@@H](O)COC[C@@H]3O[C@@H](CC(=O)NCCCN4CCOCC4)CC[C@H]32)c1,-1,0,-1,-3
CCC(=O)Nc1ccc2c(c1)OC[C@@H](C)N(C(=O)C1CC1)C[C@H](C)[C@@H](OC)CN(C)C2=O,0,0,1,-2
CC(C)CN1C(=O)c2ccc(C(=O)Nc3ccccc3C(=O)O)cc2C1=O,3,0,3,-2
COc1ccccc1N(CC(=O)NCc1ccco1)S(=O)(=O)c1ccc(C)cc1,4,0,50*,-2
O=C(C[C@@H]1CC[C@@H]2[C@H](COC[C@@H](O)CN2Cc2ccc(Cl)cc2)O1)NCc1cccc(F)c1,.,0,.,.
O=C(c1cccnc1)N1C[C@H]2[C@@H](c3ccccc31)[C@H](CO)N2C(=O)Nc1cccc(F)c1,4,0,-2,0
COCCCNC(=S)N1CCN(Cc2ccc3c(c2)OCO3)CC1,-3,44*,0,0
CCCNC(=O)Nc1ccc2c(c1)OC[C@@H](C)N(C(=O)C1CC1)C[C@H](C)[C@@H](OC)CN(C)C2=O,1,-1,12,-1
CCOc1ccc(S(=O)(=O)N2CCCCC2)cc1NC(=O)C1CCCC1,0,43*,0,.
CC(NC(=O)COC(=O)c1cc(Cl)nc(Cl)c1)c1ccccc1 (stereo not given),3,43*,1,1
Cn1cccc1C(=O)c1cccc([N+](=O)[O-])c1,-4,0,1,17*
COc1ccc(/C=C(\C#N)c2nc3ccccc3[nH]2)cc1O,-3,0,5,-1
CC(C)CC#Cc1ccc2c(c1)O[C@H](CN(C)S(=O)(=O)c1cccc(F)c1)[C@@H](C)CN([C@H](C)CO)S2(=O)=O,-3,0,1,16*
C/C(=N\NC(=O)c1cccc(N/N=C(\C)c2ccco2)c1)c1ccco1,4,0,-1,1
SMILES,ERAP1 inh,FGF22 binding,Casp6 inh,SIRT5 inh
CC(C)NC(=O)N1CC(=O)N2[C@H](CO)[C@@H](c3ccc(/C=C/c4ccccc4)cc3)[C@@H]2C1,1,0,0,1
N#Cc1ccc(OCCOCCNC2CCCC2)cc1,-3,44*,0,2
CC(C)[C@H](NC(=O)c1ccccc1)C(=O)OCC(=O)Nc1ccc(S(=O)(=O)N2CCOCC2)cc1,2,43*,-4,.
CN(C)C(=O)C[C@H]1CC[C@H]2[C@@H](COc3ccc(NC(=O)Nc4cccc(Cl)c4)cc3C(=O)N2C)O1,0,0,0,-3
CC(=O)c1ccc(NC(=S)NCCc2ccc(S(N)(=O)=O)cc2)cc1,-1,1,8,-1
CCCNC(=O)N1CC2(CN(C(=O)COC)C2)c2c(n(C)c3cc(OC)ccc23)[C@H]1CO,-1,0,5,-2
C[C@H](CO)N1C[C@H](C)[C@H](CN(C)C(=O)Nc2cccc3ccccc23)OCCCC[C@H](C)Oc2ccc(NC(=O)C3CCCCC3)cc2C1=O,-3,-1,2,4
COc1ccc(CN(C)C(C)C(=O)Nc2ccc(S(=O)(=O)N3CCOCC3)cc2)c(OC)c1 (stereo not given),-2,0,-1,17*
O=C(NCc1ccco1)c1ccc(F)c(S(=O)(=O)N2CCCCC2)c1,1,43*,-1,-1
COc1ccccc1/C=C/C(=O)NNC(=O)c1cc(C)oc1C,-6,0,1,-2
Cc1ccc(S(=O)(=O)Nc2ccc3c(c2)C(=O)N([C@H](C)CO)C[C@@H](C)[C@@H](CN(C)Cc2ccc(C(F)(F)F)cc2)OCCCC[C@@H](C)O3)cc1,-1,0,-2,18*
CC(=O)NC(CC(=O)NCCOc1ccccc1F)c1ccccc1 (stereo not given),36*,0,2,-5
C/C(=N\NC(=O)c1ccccc1O)C1CC1,-5,0,42*,0
O=C(/C=C/c1ccco1)NC(=S)Nc1ccc(C(=O)O)cc1,2,0,44*,22*
Cc1ccc(S(=O)(=O)Nc2ccc3c(c2)CC(=O)N([C@H](C)CO)C[C@H](C)[C@H](CN(C)C(=O)Nc2ccccc2)O3)cc1,8,1,0,0
CS(=O)(=O)Nc1cccc(NC(=O)c2ccc(-c3ccc(F)c(F)c3)c3ccoc23)c1,2,0,0,-3
CCOC(=O)CC(NC(=O)c1ccccc1F)c1ccc(C)cc1 (stereo not given),-3,0,-1,-4
N#Cc1c(NC(=O)c2ccco2)sc2c1CCC2,0,0,48*,-1
C[C@H](CO)N1C[C@H](C)[C@@H](CN(C)Cc2ccc(-c3ccccc3)cc2)Oc2c(NC(=O)C3CC3)cccc2C1=O,3,148*,2,0
CC(C)C#Cc1ccc2c(c1)O[C@H](CN(C)C(=O)c1cccnc1)[C@H](C)CN([C@H](C)CO)S2(=O)=O,-3,0,1,-2
Cc1ccc(S(=O)(=O)Nc2ccc3c(c2)C(=O)N([C@H](C)CO)C[C@@H](C)[C@@H](CN(C)Cc2ccc(Cl)c(Cl)c2)OCCCC[C@H](C)O3)cc1,0,0,4,8
CC(Oc1ccc2c(-c3ccccc3)cc(=O)oc2c1)C(=O)N[C@H](Cc1c[nH]c2ccccc12)C(=O)O (stereo not given in full),0,0,3,5

# Assay outcomes from PubChem.
